Data published in PubChem BioAssay AID1159580 (chemical genetic matrix, 2015).
Among all 5,500 compounds or so, about 2,000 (36%) were called active. Roughly 18% stayed inconclusive and do not appear here. Rule as the data show it: active = normalized growth mostly below about 0.91 (no sharp cut-off); inconclusive = no clear call, values can overlap the other calls; inactive = mostly above about 0.92. The list shows a part of the results.

Assay: chemical genetic growth profiling, strain panel (AID 1159580);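 also: tested at 20 µM; growth read once vehicle control cultures reached saturation at 30 °C; 1 = growth at the plate median or of vehicle wells; lower values mean less growth of the strain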
Settings: S. cerevisiae deletion strains, growth OD
[1] = locus YAL040C, strain CLN3, hits give low values
[2] = locus YCL061C, strain MRC1 (second series), hits give low values
[3] = locus YER002W, strain NOP16, hits give low values
[4] = locus YNL175C, strain NOP13, hits give low values
[5] = locus YNL197C, strain WHI3, hits give low values
[6] = locus YNL224C, strain SQS1, hits give low values
[7] = locus YOR083W, strain WHI5 (second series), hits give low values

Measured: normalized growth

O=c1[nH]ccc2c(O)cccc12
inactive: locus YAL013W, strain DEP1, hits give low values 0.996 | [1] 0.999 | [2] 0.996 | locus YDR363W, strain ESC2, hits give low values 1.02 | [3] 0.999 | locus YGR078C, strain PAC10, hits give low values 1 | locus YGR229C, strain SMI1, hits give low values 1.02 | [4] 1.01 | [5] 1.01 | [6] 0.994 | locus YNL322C, strain KRE1, hits give low values 1 | [7] 1.06 | locus YPL241C, strain CIN2, hits give low values 0.99

O=C(O)c1cc(=O)cc(C(=O)O)[nH]1
inactive: [1] 1.02 | [2] 1.01 | [3] 1.04 | locus YMR263W, strain SAP30, hits give low values 0.998 | locus YMR307W, strain GAS1, hits give low values 1.01 | [4] 0.999 | [5] 1.03 | [6] 1.01 | [7] 1.02 | locus YPL055C, strain LGE1, hits give low values 1.01
